Source: PubChem
HCV inh: blocks hepatitis C virus | Huh7.5.1 HCVcc-Cre infection, luciferase reporter, 44 h | AID 651820 | hit rate 3.4% among 340,000 | Potency, µM (series often up to 41.8 µM), for the others: top-dose activity change, negative = inhibition, usual class: inhibitors
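Cells (1,000/well) were plated 4 h before compound, then infected with HCVcc-Cre virus (~0.5 moi). After 44 h further culture, infection was read as luciferase luminescence following a 15 min substrate incubation at room temperature.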
Pf growth 96h: P. falciparum growth inhibition at 96 hour, primary screen for plastid delayed-death inhibitors. P. falciparum luciferase reporter growth, 96 h. Potency, µM (titrated, usually from 28.7 µM), without a hit: top-dose activity change, negative = inhibition, actives largely listed as inhibitors. hit rate 6.9% among 320,000. AID 504834
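Two-generation exposure (96 h) targets delayed-death phenotype. Reporter parasites carrying integrated firefly luciferase, in red cells at 2% hematocrit and 0.05% parasitemia final, kept at 37 C, 5% CO2; luminescence loss indicates inhibition.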
AMA1-RON2 inh: inhibitors of Plasmodium falciparum AMA1-RON2 interaction | AlphaScreen AMA1-biotinylated RON2 peptide binding | Potency, µM (series often up to 58.2 µM), for inactives: top-dose activity change, negative = inhibition, actives largely listed as inhibitors | hit rate 0.2% among 360,000 | AID 720542;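 further: 0% = vehicle wells and -100% = peptide control; nearly all actives have a fitted effect of over 45% in size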
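AMA1 (3D7) with his tag at 25 nM final met compounds first, then biotinylated RON2 peptide at 25 nM; detection used donor plus acceptor beads, 10 µg/mL apiece, read by AlphaScreen after 30 min at room temperature.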
Pf growth 48h: inhibits P. falciparum growth in the first generation, 48 h. Potency, µM (doses to about 28.7 µM), for the others: top-dose activity change, negative = inhibition, actives largely listed as inhibitors. P. falciparum luciferase growth in erythrocytes, 48 h. AID 504832. hit rate 5.9% among 310,000
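Luciferase-expressing parasites in RBCs, 2% Hct / 0.1% parasitemia final; RPMI 1640 + 0.5% Albumax; 37 C, 5% CO2, one generation; luminescence read-out, lower signal = inhibition.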
An asterisk follows results filed as active; ? = inconclusive; · = no result shown; [ ] = dose if it differs, or a comment. A selection: hits, their analogues and other compounds. The true share with any hit is near 11%. The call rests on the fitted dose curve; in most records, active means well fitted curve in the direction sought with a large enough effect; inconclusive means small, poorly fitted or top-dose-only effect, or another doubt; inactive means no such curve, though single readings can be large; an effect the other way counts as inactive or inconclusive. Unless noted, on the % scale 0 is the no-effect control and ±100 the full control effect; potency means the concentration at half of the fitted maximal effect.

SMILES | HCV inh | Pf growth 96h | AMA1-RON2 inh | Pf growth 48h
CC(Sc1nc(N2CCOCC2)c2c(c1C#N)CC(C)(C)OC2)C(=O)Nc1ccccc1 (centres undefined) | ? | · | 3.4% | 13.1µM*
CN(Cc1ccccc1)C(=O)c1nc2ccccn2c1CN1CCC(N2CCOCC2)CC1 | 3.4% | 10.5% | 6.8% | -5.7%
COC(=O)CN(c1ccc(C(C)C)cc1)S(=O)(=O)c1c(C)[nH]c(=O)[nH]c1=O | -0.7% | 9.28µM* | 4.6% | ·
O=C(NCCc1ccc(C(F)(F)F)cc1)C1CC(=O)N(c2ccc3c(c2)OCCO3)C1 (centres undefined) | -22.5% | -2.5% | -0.6% | ?
O=C(NCC(c1ccco1)N1CCCCC1)c1cccc(S(=O)(=O)Nc2ccc(F)cc2)c1 (centres undefined) | ? | ? | 12.8% | 10.4µM*
OC1CCCN(c2c3c(nc4cc(-c5cccc(F)c5)nn24)CCCC3)C1 (centres undefined) | 6.31µM* | ? | 18.7% | ?
Cc1ccc(O)c(CNc2nc3ccccc3n2C(C)C)c1 | ? | 15.4% | -4.4% | 8.28µM*
CC1CN(S(=O)(=O)c2cccc(C(=O)NCC(c3cccs3)N3CCOCC3)c2)CC(C)O1 (centres undefined) | 22.0% | · | 94.5% | ·
COc1cccc(CN(C)C(=O)C2CCN(S(=O)(=O)c3ccc(C)cc3)CC2)c1OC | 4.0% | 11.7µM* | -2.0% | 13.1µM*
Brc1cc2c(cc1C1Nc3ccccc3C3C=CCC31)OCO2 (centres undefined) | -7.2% | 6.8% | -8.0% | ?
Cc1ccc(C(=O)NS(=O)(=O)c2ccccc2)cc1 | 3.16µM* | 10.3% | -9.5% | -3.3%
COC(=O)C1=C(c2ccc(F)cc2OCc2ccccc2)C[C@@H]2CC[C@H]1N2C(=O)N1CCC(O)(c2ccc(Cl)cc2)CC1 | ? | · | -2.6% | ·
O=C1c2ccccc2S(=O)(=O)N1Cc1cc(=O)n2ccsc2n1 | -3.5% | 13.1µM* | -9.8% | ?
COc1ccc(CCn2c(C)cc(C(=O)CSc3nc(N)cc(=O)[nH]3)c2C)cc1 | 11.2µM* | 9.28µM* | -3.3% | ?
N#Cc1c(F)cccc1NCc1cccnc1 | ? | -14.0% | -27.2% | ·
CC(Sc1nc(-c2ccccc2)nc2c1COC(C)(C)C2)C(=O)N1CCOCC1 (centres undefined) | 10.0% | 8.28µM* | -2.5% | ·
C[C@@H]1CCCCO[C@@H](CN(C)S(C)(=O)=O)[C@@H](C)CN([C@H](C)CO)C(=O)c2cc(N(C)C)ccc2O1 | · | · | -3.6% | ·
O=C(Nc1ccc(CN2CCOCC2)cc1)c1ccc(-c2cc(Cl)ccc2Cl)o1 | ? | ? | -19.8% | 1.85µM*
O=c1[nH]c(SCCc2ccccc2)nc2c1CCC2 | · | · | -6.3% | ·
O=C(C1CCN(S(=O)(=O)c2ccc(Cl)cc2)CC1)N1CCC1 | 8.7% | ? | 30.7% | ?
Fc1ccc(-c2c[nH]c(=S)n2Cc2ccccc2)cc1 | -13.2% | ? | 49.7% | 10.4µM*
O=C(Nc1ccc(Br)cc1)N1CCCCC1 | -7.9% | 15.3% | -3.8% | 47.0%
Cc1ccc(OCC(=O)Nc2nnc(S(=O)(=O)N3CCCCCC3)s2)cc1 | 1.1% | ? | -6.1% | 34.9%
CSc1nc(N)nc(SCCS(=O)(=O)c2ccc(Cl)cc2)c1C#N | 10µM* | 13.0% | -6.1% | -16.8%
CC(=NO)C1(C)CC=CCC1CO (centres undefined) | · | · | 0.0% | ·
SMILES | HCV inh | Pf growth 96h | AMA1-RON2 inh | Pf growth 48h
CC(C)CC(=O)NC(=S)Nc1ccc(NC(=O)c2ccco2)cc1 | -5.6% | 6.57µM* | -3.9% | ?
Cc1ccc(C)c(CN2CCC(CNC(=O)Nc3ccc(C)c(C)c3)CC2)c1 | -26.7% | 14.0% | -6.6% | 4.15µM*
O=C(O)c1ccccc1C(=O)N1N=C(c2ccccc2)CC1c1ccccc1O (centres undefined) | 21.9% | ? | 73.9% | -16.9%
CCOc1ccccc1Nc1nc2ccccc2n1C(C)C | -17.2% | 33.4% | -11.1% | ?
CCN(CC)S(=O)(=O)c1ccc2[nH]c(=O)cc(C(=O)Nc3ccccc3N3CCOCC3)c2c1 | 3.3% | 30.3% | 5.4% | -1.4%
Cc1ccc(NC(=O)CN2c3cccc4cccc(c34)S2(=O)=O)cc1S(=O)(=O)N1CCOCC1 | 11.2µM* | 9.28µM* | -4.1% | ?
Cc1c(C)c2c(c(C)c1OC(=O)c1cccnc1)CC[C@@](C)(CCC[C@H](C)CCC[C@H](C)CCCC(C)C)O2 | · | 12.1% | · | 5.2%
Cc1cc(Br)ccc1NC(=O)CN(C)C(=O)C1=COCCO1 | 11.2% | · | -2.3% | ·
CC/S(C)=N/S(=O)(=O)c1ccc(C)cc1 (centres undefined) | 34.5% | 18.5% | -2.3% | 7.6%
Cc1cc(C)c(S(=O)(=O)N2CCCOC2CNC(=O)C(=O)NCc2ccncc2)c(C)c1 (centres undefined) | 14.0% | 8.7% | 0.1% | -22.2%
CN(C)CCNc1cc(-c2ccncc2)nc2ccccc12 | -1.7% | 3.29µM* | 0.0% | 11.7µM*
CCO[C@H]1OC(C(=O)NCc2ccccc2)=C[C@@H](c2ccc(Br)cc2)[C@@H]1CCCO | -27.2% | ? | -8.3% | ?
CCN(C(C)=O)c1cnc(C=NNC(N)=S)c2ccccc12 | 6.31µM* | · | -26.8% | ·
Cc1ccc(NC(=O)C2CCCN(C3=NS(=O)(=O)c4ccccc43)C2)c(O)c1 (centres undefined) | 24.3% | 14.7µM* | -1.4% | 11.7µM*
CC(=O)OC1c2ccccc2C(=O)N1Cc1ccccc1 (centres undefined) | 12.1% | ? | 3.0% | ·
C1=CC2c3ccccc3NC(c3ccncc3)C2C1 (centres undefined) | -35.1% | 13.1µM* | -15.5% | ?
Cc1cc(-n2c(C)cc(C(=O)COc3cc(F)ccc3[N+](=O)[O-])c2C)no1 | ? | ? | -4.7% | 9.28µM*
O=[N+]([O-])c1cc(CN2CCCC2)c2cccnc2c1O | 10.9% | ? | -16.2% | 9.28µM*
COc1cc(C(=O)OCCCN(C)C)cc(OC)c1OC | 14.2% | 33.8% | -1.9% | 4.9%
CC(C)n1cnc2c(Nc3cccc(Cl)c3)nc(NCCCO)nc21 | 11.2µM* | 14.7µM* | -3.0% | ?
CC(C)(c1cc(Br)c(O)c(Br)c1)c1cc(Br)c(O)c(Br)c1 | 0.8% | ? | -18.8% | 5.0%
Cc1cc(C(=O)CSc2nnc(N)s2)c(C)n1CCc1ccc(Cl)cc1 | ? | ? | 9.0% | -20.6%
CCOC(=O)C1(CC2CC2)CCN(Cc2cc(Cl)c(O)c(OC)c2)CC1 | -15.2% | 0.37µM* | 0.8% | ?
COc1ccc2[nH]c(C)c(CCNCc3cn(C)c4ccccc34)c2c1 | ? | 5.22µM* | ? | 8.28µM*
CC(=O)Nc1nc2ccccc2n1Cc1ccc(Cl)cc1 | -17.5% | ? | 88.0% | 2.94µM*
CC(C)CC(=O)N1CCN(c2ccc(NC(=O)c3ccco3)cc2)CC1 | · | 9.28µM* | -2.8% | ?
CC(C)c1nc(SCC(=O)N2CC(=O)Nc3ccccc32)c2ccccc2n1 | ? | 47.4% | 4.7% | -18.1%
Cc1ccc(-c2nc3c(c(SCC(=O)N4CCOCC4)n2)COC(C)(C)C3)cc1 | 6.8% | · | -8.9% | ·
COc1cc(NS(=O)(=O)c2ccc(N/C=C(\C=O)c3nc4ccccc4o3)cc2)nc(OC)n1 | -0.1% | -5.0% | 34.6% | 21.5%
